From the supplement of paper PMC3150612
± gives the standard deviation of the averaged measurements.

Assays:
Drosophila melanogaster [1] = test: olfactory response index (dipstick assay) (fraction of flies (RI; 1 aversion, 0.5 indifferent, 0 attraction)); higher = stronger aversion to the odorant; conditions: odorant concentration: 1% v/v, male
Drosophila melanogaster [2] = test: as above; conditions: odorant concentration: 1% v/v, female
[3] = genotype (tubulin-GAL4 x UAS-RNAi line; control = progenitor): A5
[4] = genotype (tubulin-GAL4 x UAS-RNAi line; control = progenitor): control
[5] = genotype (tubulin-GAL4 x UAS-RNAi line; control = progenitor): obp 18a
[6] = genotype (tubulin-GAL4 x UAS-RNAi line; control = progenitor): obp 22a
[7] = genotype (tubulin-GAL4 x UAS-RNAi line; control = progenitor): obp 28a
[8] = genotype (tubulin-GAL4 x UAS-RNAi line; control = progenitor): obp 56a
[9] = genotype (tubulin-GAL4 x UAS-RNAi line; control = progenitor): obp 56c
[10] = genotype (tubulin-GAL4 x UAS-RNAi line; control = progenitor): obp 56f
[11] = genotype (tubulin-GAL4 x UAS-RNAi line; control = progenitor): obp 57a
[12] = genotype (tubulin-GAL4 x UAS-RNAi line; control = progenitor): obp 57b
[13] = genotype (tubulin-GAL4 x UAS-RNAi line; control = progenitor): obp 58c
[14] = genotype (tubulin-GAL4 x UAS-RNAi line; control = progenitor): obp 59a
[15] = genotype (tubulin-GAL4 x UAS-RNAi line; control = progenitor): obp 83a
[16] = genotype (tubulin-GAL4 x UAS-RNAi line; control = progenitor): obp 83c
[17] = genotype (tubulin-GAL4 x UAS-RNAi line; control = progenitor): obp 93a
[18] = genotype (tubulin-GAL4 x UAS-RNAi line; control = progenitor): obp 99b
[19] = genotype (tubulin-GAL4 x UAS-RNAi line; control = progenitor): obp 56h
[20] = genotype (tubulin-GAL4 x UAS-RNAi line; control = progenitor): obp 58b

Compound	olfactory response index (Drosophila melanogaster [1]; [3])	olfactory response index (Drosophila melanogaster [1]; [4])	olfactory response index (Drosophila melanogaster [1]; [5])	olfactory response index (Drosophila melanogaster [1]; [6])	olfactory response index (Drosophila melanogaster [1]; [7])	olfactory response index (Drosophila melanogaster [1]; [8])	olfactory response index (Drosophila melanogaster [1]; [9])	olfactory response index (Drosophila melanogaster [1]; [10])	olfactory response index (Drosophila melanogaster [1]; [11])	olfactory response index (Drosophila melanogaster [1]; [12])	olfactory response index (Drosophila melanogaster [1]; [13])	olfactory response index (Drosophila melanogaster [1]; [14])	olfactory response index (Drosophila melanogaster [1]; [15])	olfactory response index (Drosophila melanogaster [1]; [16])	olfactory response index (Drosophila melanogaster [1]; [17])	olfactory response index (Drosophila melanogaster [1]; [18])	olfactory response index (Drosophila melanogaster [1]; [19])	olfactory response index (Drosophila melanogaster [2]; [3])	olfactory response index (Drosophila melanogaster [2]; [4])	olfactory response index (Drosophila melanogaster [2]; [5])	olfactory response index (Drosophila melanogaster [2]; [6])	olfactory response index (Drosophila melanogaster [2]; [7])	olfactory response index (Drosophila melanogaster [2]; [8])	olfactory response index (Drosophila melanogaster [2]; [9])	olfactory response index (Drosophila melanogaster [2]; [10])	olfactory response index (Drosophila melanogaster [2]; [11])	olfactory response index (Drosophila melanogaster [2]; [12])	olfactory response index (Drosophila melanogaster [2]; [20])	olfactory response index (Drosophila melanogaster [2]; [13])	olfactory response index (Drosophila melanogaster [2]; [14])	olfactory response index (Drosophila melanogaster [2]; [15])	olfactory response index (Drosophila melanogaster [2]; [16])	olfactory response index (Drosophila melanogaster [2]; [17])	olfactory response index (Drosophila melanogaster [2]; [18])	olfactory response index (Drosophila melanogaster [2]; [19])
CC(=O)OCCC(C)C [isoamyl acetate]	0.156 ± 0.046	0.228 ± 0.095	0.362 ± 0.29	0.238 ± 0.1	0.237 ± 0.067	0.419 ± 0.15	0.373 ± 0.16	0.58 ± 0.23	0.192 ± 0.015	0.215 ± 0.071	0.173 ± 0.11	0.629 ± 0.17	0.339 ± 0.15	0.321 ± 0.13	0.343 ± 0.14	0.23 ± 0.083	0.348 ± 0.16	0.442 ± 0.16	0.707 ± 0.066	0.34 ± 0.095	0.625 ± 0.1	0.488 ± 0.25	0.665 ± 0.19	0.832 ± 0.067	0.497 ± 0.18	0.465 ± 0.13	0.583 ± 0.29	0.364 ± 0.2	0.471 ± 0.14	0.733 ± 0.07	0.594 ± 0.099	0.6 ± 0.054	0.702 ± 0.097	0.499 ± 0.14	0.659 ± 0.12
CC(C)=CCCC(C)=CC=O (mixture of isomers) [citral]	0.266 ± 0.06	0.226 ± 0.041	0.202 ± 0.06	0.17 ± 0.11	0.387 ± 0.092	0.0537 ± 0.02	0.186 ± 0.067	0.452 ± 0.042	0.215 ± 0.046	0.321 ± 0.11	0.166 ± 0.046	0.517 ± 0.0054	0.101 ± 0.099	0.292 ± 0.16	0.285 ± 0.083	0.0832 ± 0.075	0.226 ± 0.13	0.595 ± 0.02	0.674 ± 0.046	0.292 ± 0.12	0.474 ± 0.18	0.552 ± 0.055	0.195 ± 0.075	0.606 ± 0.034	0.639 ± 0.027	0.636 ± 0.17	0.642 ± 0.097	0.687 ± 0.15	0.409 ± 0.19	0.68 ± 0.086	0.479 ± 0.091	0.262 ± 0.091	0.536 ± 0.16	0.317 ± 0.01	0.66 ± 0.13
CC(C)=CCC/C(C)=C/CO [geraniol]	0.228 ± 0.033	0.136 ± 0.091	0.0872 ± 0.11	0.0901 ± 0.081	0.177 ± 0.1	0.188 ± 0.086	0.174 ± 0.038	0.175 ± 0.023	0.0811 ± 0.02	0.0917 ± 0.055	0.114 ± 0.049	0.441 ± 0.039	0.159 ± 0.025	0.183 ± 0.099	0.412 ± 0.13	0.141 ± 0.11	0.197 ± 0.18	0.71 ± 0.16	0.492 ± 0.12	0.371 ± 0.15	0.367 ± 0.018	0.605 ± 0.03	0.581 ± 0.099	0.295 ± 0.025	0.468 ± 0.18	0.406 ± 0.12	0.504 ± 0.032	0.591 ± 0.17	0.19 ± 0.12	0.565 ± 0.091	0.442 ± 0.07	0.414 ± 0.034	0.593 ± 0.061	0.35 ± 0.23	0.406 ± 0.18
CCc1cnccn1 [2-ethylpyrazine]	0.416 ± 0.069	0.118 ± 0.067	0.0666 ± 0.045	0.0894 ± 0.038	0.472 ± 0.092	0.194 ± 0.068	0.206 ± 0.11	0.247 ± 0.11	0.114 ± 0.085	0.0743 ± 0.059	0.144 ± 0.016	0.385 ± 0.17	0.221 ± 0.036	0.167 ± 0.082	0.342 ± 0.071	0.146 ± 0.061	0.319 ± 0.058	0.581 ± 0.074	0.524 ± 0.027	0.393 ± 0.2	0.435 ± 0.1	0.581 ± 0.0069	0.409 ± 0.078	0.497 ± 0.13	0.568 ± 0.16	0.304 ± 0.2	0.4 ± 0.14	0.256 ± 0.14	0.419 ± 0.22	0.638 ± 0.033	0.567 ± 0.092	0.522 ± 0.12	0.552 ± 0.076	0.159 ± 0.089	0.492 ± 0.14
OCCc1ccccc1 [2-phenylethanol]	0.116 ± 0.078	0.0893 ± 0.051	0.0701 ± 0.021	0.0651 ± 0.059	0.163 ± 0.03	0.0222 ± 0.021	0.0551 ± 0.048	0.0672 ± 0.04	0.0379 ± 0.021	0.138 ± 0.096	0.125 ± 0.076	0.155 ± 0.067	0.132 ± 0.06	0.127 ± 0.051	0.135 ± 0.043	0.0352 ± 0.025	0.106 ± 0.049	0.396 ± 0.15	0.5 ± 0.2	0.117 ± 0.066	0.403 ± 0.12	0.526 ± 0.051	0.299 ± 0.11	0.367 ± 0.17	0.414 ± 0.076	0.128 ± 0.068	0.379 ± 0.17	0.381 ± 0.17	0.166 ± 0.08	0.258 ± 0.074	0.414 ± 0.058	0.437 ± 0.14	0.422 ± 0.2	0.0815 ± 0.14	0.258 ± 0.2
COC(=O)c1ccccc1O [methyl salicylate]	0.331 ± 0.2	0.13 ± 0.099	0.0711 ± 0.077	0.179 ± 0.09	0.249 ± 0.1	0.161 ± 0.056	0.181 ± 0.16	0.173 ± 0.11	0.038 ± 0.036	0.193 ± 0.15	0.159 ± 0.068	0.368 ± 0.047	0.225 ± 0.13	0.14 ± 0.032	0.294 ± 0.18	0.108 ± 0.042	0.147 ± 0.04	0.49 ± 0.19	0.558 ± 0.091	0.114 ± 0.14	0.486 ± 0.086	0.384 ± 0.081	0.523 ± 0.13	0.27 ± 0.14	0.295 ± 0.068	0.356 ± 0.1	0.384 ± 0.23	0.287 ± 0.066	0.381 ± 0.22	0.616 ± 0.093	0.454 ± 0.19	0.654 ± 0.066	0.491 ± 0.02	0.308 ± 0.16	0.63 ± 0.22
CCC/C=C/C=O [(E)-2-hexenal]	0.565 ± 0.14	0.681 ± 0.13	0.494 ± 0.13	0.655 ± 0.11	0.672 ± 0.07	0.763 ± 0.079	0.618 ± 0.13	0.657 ± 0.065	0.555 ± 0.15	0.718 ± 0.037	0.732 ± 0.052	0.666 ± 0.0073	0.663 ± 0.1	0.67 ± 0.085	0.782 ± 0.14	0.29 ± 0.16	0.55 ± 0.12	0.723 ± 0.11	0.804 ± 0.15	0.724 ± 0.12	0.811 ± 0.14	0.753 ± 0.051	0.892 ± 0.028	0.768 ± 0.1	0.727 ± 0.076	0.843 ± 0.1	0.794 ± 0.18	0.703 ± 0.057	0.715 ± 0.11	0.767 ± 0.13	0.779 ± 0.088	0.837 ± 0.1	0.848 ± 0.054	0.529 ± 0.24	0.665 ± 0.17
